Compounds with a hit are over-represented: about 1.2% of the library has one in this group of screens.
Avidin bead fluor – avidin bead compound fluorescence profile | Avidin beads, compound fluorescence 488/530 nm, flow cytometry; active compounds read high | fluorescence (KMESF) at 10 µM | hit rate 0.38% among 220,000 | AID 1775; in the data active = fluorescence above about 47
RGS4-Gao reg – human RGS4-Galphao interaction regulation. binding response (% of control), % at 10 µM. hit rate 0.33% among 220,000. P09471. Multiplexed bead flow cytometry, RGS4-Galphao binding; actives lie on both sides; in the data active = binding response below about 49% or above about 150%; inactive = in between;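 note: fluorescent Galphao activated with aluminum fluoride binding bead-coupled RGS4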
Target sequence (P09471 whole entry, looked up): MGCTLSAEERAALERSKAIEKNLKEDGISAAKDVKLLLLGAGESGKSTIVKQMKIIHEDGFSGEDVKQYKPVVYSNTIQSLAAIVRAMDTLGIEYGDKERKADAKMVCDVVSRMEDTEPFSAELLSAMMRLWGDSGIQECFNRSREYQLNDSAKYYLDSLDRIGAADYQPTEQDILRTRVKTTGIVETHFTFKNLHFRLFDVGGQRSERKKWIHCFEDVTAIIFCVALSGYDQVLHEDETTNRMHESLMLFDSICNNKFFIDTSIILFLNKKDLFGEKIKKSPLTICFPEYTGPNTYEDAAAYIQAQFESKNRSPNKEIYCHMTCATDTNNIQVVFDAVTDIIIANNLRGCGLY
RGS7-Gao reg – regulators of human RGS7-Galphao interaction; hit rate 0.35% among 220,000; Multiplexed bead flow cytometry, RGS7-Galphao binding; actives lie on both sides; P09471; binding response (% of control), % at 10 µM; AID 1439; in the data active = binding response below about 49% or above about 150%; inconclusive = no clear call, values can overlap the other calls; inactive = in between;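 note: fluorescent Galphao held in activated GDP-AlF4 state binding bead-coupled RGS7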
RGS8-Gao reg – regulators of human RGS8-Galphao interaction; P09471; multiplexed bead flow cytometry, RGS8-Galphao binding; actives lie on both sides; hit rate 0.34% among 220,000; response (percent of control binding), % at 10 µM; in the data active = response below about 60% or above about 140%; inactive = in between;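 note: Galphao activated as the GDP aluminium fluoride complex binding bead-coupled RGS8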
GSH bead fluor – GSH bead compound fluorescence profile | GSH beads flow cytometry, compound fluorescence 488/530 nm; active compounds read high | fluorescence (KMESF) at 10 µM | hit rate 0.25% among 190,000 | AID 1776; in the data active = fluorescence above about 89;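 note: glutathione beads carrying GST-tagged Bcl family fusion proteins plus one bare bead set; values are compound well signal with DMSO vehicle wells as background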
RGS16-Gao – regulators of human RGS16-Galphao interaction | O15492+P09471 | bead-based flow cytometry RGS16-Galphao binding, fluorescence; actives lie on both sides | binding response (% of control), % at 10 µM | hit rate 0.38% among 220,000 | AID 1441; call rule not given here;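 note: Galphao activated by GDP with aluminum fluoride before binding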
Target sequence (O15492 whole entry, looked up): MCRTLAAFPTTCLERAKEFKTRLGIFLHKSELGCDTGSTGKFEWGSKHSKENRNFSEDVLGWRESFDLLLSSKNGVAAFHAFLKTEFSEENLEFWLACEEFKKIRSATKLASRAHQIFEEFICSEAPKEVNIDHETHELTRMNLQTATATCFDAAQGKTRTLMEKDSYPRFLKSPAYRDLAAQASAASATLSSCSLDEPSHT
Target sequence (P09471 whole entry, looked up): as the sequence (P09471 whole entry, looked up) above
* marks the source's active call; other numbers are inactive results; ? = inconclusive; . = not tested or not shown; [ ] = dose if it differs, or a comment.

SMILES | Avidin bead fluor | RGS4-Gao reg | RGS7-Gao reg | RGS8-Gao reg | GSH bead fluor | RGS16-Gao
C=CCN=C1S/C(=C\c2ccc(Cl)cc2)C(=O)N1CC=C | 49* | 122 | ? | 98 | . | 114
CSc1cccc(NC(=O)CSc2nnc(C)s2)c1 | 6 | 98 | 101 | 98 | 109* | 93
N#C/C(=C/Nc1ccccc1)c1ccsc1 | 51* | 103 | 110 | 104 | 15 | 105
O=C(Cn1[nH]c(=O)c2ccccc2c1=O)Nc1ccc2c(c1)CCC2 | 8 | 102 | 100 | 100 | 270* | 105
Cc1oc(C)c2c(=O)ccc3c(c12)OC(N)=C(C#N)C3c1ccccc1 (stereo not drawn) | 6 | 101 | 105 | 104 | 585* | 104
CCc1ccc2c(c1)c(N=NC1=NC(=O)CS1)c(O)n2C | 22 | 107 | 106 | 104 | 10 | 101
O=C1COc2ccc(C(=O)COC(=O)Cn3cnc4ccccc43)cc2N1 | 7 | 104 | 107 | 104 | 272* | 107
CCCC(=O)Nc1nc(C)c(-c2csc(Nc3cc(OC)ccc3OC)n2)s1 | 80* | 107 | 121 | 101 | 22 | 102
CCn1c(CC(=O)Nc2ccc(C)cc2)nnc1SCC(=O)NCCc1ccccc1 | 49* | 104 | 111 | 101 | 15 | 106
CCC(C)NC(=O)CN1C(=O)C(CC)Sc2ccccc21 (stereo not drawn) | 8 | 93 | 91 | 97 | 22 | 97
COc1ccc(OCC(=O)Nc2ccccc2OC(F)F)cc1 | 8 | 102 | 102 | 103 | 56 | 99
Cc1ccc(NC(=O)/C(C#N)=C(\N)C(Cl)(Cl)Cl)nc1 | 9 | 85 | 93 | 94 | 10 | 85
O=C(COc1ccc(-c2nnco2)cc1)NC1CCCc2ccccc21 (stereo not drawn) | 4 | 82 | 85 | 90 | 233* | 78
O=C1S/C(=C\c2ccc(N3CCOCC3)o2)C(=O)N1Cc1ccc(F)cc1 | 31 | 165*[activator] | 153*[activator] | 124 | 15 | 386
Cc1nnc(SCC(=O)N2CCCCC2)n1CC1CCCO1 (stereo not drawn) | 4 | 105 | 101 | 106 | 94* | 112
CCOc1ccc(-c2nnc(-c3ccco3)o2)cc1OCC | 34 | 100 | 95 | 96 | 46 | 97
COC(=O)CSc1nc(-c2ccccc2)c2c(c1C#N)CCCC2 | 6 | 99 | 103 | 99 | 260* | 105
c1nc2sc3c(c2c2nnnn12)CCC3 | 10 | 105 | 100 | 101 | 55 | 105
CC(Oc1ccc(Cl)cc1Cl)c1nc(-c2ccc(NC(=O)c3cccnc3)cc2)no1 (stereo not drawn) | 13 | 98 | 96 | 100 | 23 | 91
Cc1cc(NC(=O)CSc2nc3ccsc3c(=O)n2NC(=O)c2ccccc2)no1 | 1 | 19* | 25* | 39* | 64 | 23*
Cc1ccc2c(CC(=O)O)coc2c1 | 15 | 103 | 106 | 102 | 24 | 106
C=C1c2cc(C)ccc2NC(=O)N1c1ccc(C)cc1 | 28 | 101 | 97 | 99 | 23 | 100
COc1ccc(Cl)cc1C(=O)Nc1nnn(C)n1 | 6 | 109 | 107 | 112 | 257* | 133
O=C(O)c1ccc(Sc2nnc(-c3cccc(Br)c3)o2)c([N+](=O)[O-])c1 | 8 | 104 | 101 | 103 | 4 | 104
Cc1ccc(OCC(=O)N(Cc2ccccc2)c2ccccn2)cc1 | 13 | 100 | 98 | 99 | 12 | 102
SMILES | Avidin bead fluor | RGS4-Gao reg | RGS7-Gao reg | RGS8-Gao reg | GSH bead fluor | RGS16-Gao
C=CCNC(=O)/C(=C\C=C\c1ccccc1)NC(=O)c1ccc(OCCCC)cc1 | -2 | 20* | 13* | 12* | 19 | 1.7*
COc1cc(C(=O)NNC(=S)NC(=O)c2ccc(Cl)cc2)cc(OC)c1OC | 20 | 109 | 103 | 99 | 446* | 107
Cc1ccc(CN2CCN(CC(C)C)C(CCO)C2)s1 (stereo not drawn) | 11 | 103 | 102 | 102 | 13 | 107
CCCCN1CC(O)=C(c2nc3ccccc3s2)C1=N | 110* | 105 | 133 | 103 | 25 | 113
N#CC1=C(N)C2=C(N3CCCCC3)CCCC2C1(C#N)C#N (stereo not drawn) | 4 | 102 | 102 | 107 | 5 | 118
COCc1cc(CN2CCCC2)c(O)c2ncccc12 | 66* | 104 | 114 | 101 | 14 | 101
Cc1sc2ncnc(NCc3ccccc3)c2c1C | 12 | 94 | 100 | 100 | 25 | 94
CCCSCCCNC(=O)Cn1cc2c(n1)CCCCC2 | 3 | 49* | 43* | 56* | 18 | 47
O=C1C2C3c4ccccc4C(c4ccccc43)C2C(=O)N1Cc1ccccn1 (stereo not drawn) | 13 | 99 | 99 | 101 | 10 | 102
O=C(N/C(=C/c1ccco1)C(=O)N1CCc2ccccc21)c1ccco1 | 3 | 84 | ? | 90 | . | 86
CCCN(CCC)S(=O)(=O)c1ccc(NS(=O)(=O)c2ccc(F)cc2)cc1 | 52* | 102 | 110 | 99 | 19 | 101
CCOC(=O)CCCc1c[nH]c2ccccc12 | 36 | 103 | 101 | 105 | 16 | 112
O=C(NCCCCNC(=O)c1ccccn1)c1ccccn1 | 11 | 103 | 101 | 105 | 29 | 110
CCC(C)NCCC(=O)Nc1ccc(Cl)c(S(=O)(=O)Nc2ccc(Cl)cc2)c1 (stereo not drawn) | 27 | 101 | 105 | 101 | 58 | 98
Cc1onc(-c2ccccc2Cl)c1C(=O)OCC(=O)Nc1ccc2c(c1)OCO2 | 7 | 104 | 105 | 105 | 263* | 103
N#Cc1ccc(Cl)cc1NC(=O)COC(=O)c1ccc2c(c1)OCCO2 | 66* | 102 | 115 | 103 | 16 | 104
COc1ccc(OC)c(-c2cnc(OC(C)(C)C)nc2OC(C)(C)C)c1 | 3 | 89 | 92 | 96 | 9 | 89
O=C(c1ccccc1)c1ccc(Oc2ncccn2)cc1 | 18 | 96 | 99 | 98 | 15 | 97
COc1ccc(CC(=O)NNC(=O)COc2ccc(Br)cc2C)cc1OC | 3 | 101 | 99 | 101 | 6 | 107
O=c1c(Cl)c(N2CCN(S(=O)(=O)c3ccccc3)CC2)cnn1-c1ccccc1 | 2 | 98 | 100 | 100 | 6 | 103
O=C(O)c1ccccc1NS(=O)(=O)c1ccc2c3c(cccc13)C(=O)N2 | 75* | 114 | 133 | 104 | 19 | 108
CCOC(=O)c1ccc(NC(=O)c2ccc(CN3CCOCC3)cc2)cc1 | 23 | 107 | 104 | 104 | 10 | 104
N=c1c2c(-c3ccccc3)c(-c3ccccc3)n(Cc3ccco3)c2ncn1Cc1ccccc1 | 14 | 97 | 98 | 90 | 12 | 94
Cc1ccc(NC(=O)c2ccccc2CCc2ccccc2)c(C)c1 | 56* | 102 | 122 | 100 | 33 | 103
Cc1c(Cl)cccc1NC(=O)CCC(=O)N/N=C/c1ccc[nH]1 | 11 | 102 | 102 | 102 | 11 | 107

Bioassay records (PubChem BioAssay)
